Results taken from PubChem BioAssay (Tox21).
“And” between values parts separate entries of the source, which are not always exact repeats. Equal values may be shown once. Inconclusive results are not listed. A call without a number means that no potency is given here. More than one record can exist for a structure, and the calls need not agree. The source made the active and inactive calls. Unless noted, calls follow the shape of the dose curve; as a rule, active = well fitted curve in the direction sought with a large enough effect in the repeat runs; inconclusive = weak or mixed curves; inactive = no such curve, though single readings can be large; an effect the other way counts as inactive or inconclusive.

Tests used:
[1] = target: Luciferin 4-monooxygenase (Photinus pyralis) (UniProt P08659); test: qHTS assay to identify small molecule inhibitors of firefly luciferase (AID 1224835); also: nearly all actives have a fitted effect of over 25% in size
Summary of the method: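 Biochemical qHTS: compounds run as interplate titrations against purified firefly enzyme, with D-luciferin and ATP each at its KM concentration. Light output recorded by CCD imaging.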

[2] = qHTS assay to identify small molecule agonists of the constitutive androstane receptor (CAR) signaling pathway - cell viability counter screen (AID 1224836); also: nearly all actives have a fitted effect of over 45% in size
Summary of the method: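 Fluorescence from CellTiter-Fluor indicates live cells after 23 h exposure. The human hepatoma line expresses hCAR and a CYP2B6-2.2kb reporter. Incubation medium contains 0.75 uM PK11195 (final).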

[3] = qHTS assay to identify small molecule antagonists of the constitutive androstane receptor (CAR) signaling pathway - cell viability counter screen (AID 1224837); also: nearly all actives have a fitted effect of over 45% in size
Summary of the method: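 HepG2 cells stably carrying hCAR and CYP2B6-2.2kb reporter, stimulated with 50 nM CITCO and compounds at 15 concentrations for 23 h at 37 C. Viability measured by CellTiter-Fluor fluorescence.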

[4] = qHTS assay to identify small molecule antagonists of the estrogen related receptor signaling pathway with the pleiotropic PPARgamma coactivator (PGC) from Tox21 10K library - cell viability counter screen (AID 1224840; active = well fitted cell-killing curve with a large enough effect in the repeat runs, not every such curve was filed as active; also: nearly all actives have a fitted effect of over 40% in size; also: potency is read from the fitted curve at half-maximal effect)
Summary of the method: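 PGC/ERR cells (2,000/well) plated 6 h, then compound-treated for 17.5 h at 37 C. Viability measured by CellTiter-Fluor fluorescence after 30 min at 37 C, multiplexed with the pathway assay.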

[5] = target: Thyrotropin receptor (Homo sapiens) (UniProt P16473); test: qHTS assay to identify small molecule agonists of the thyroid stimulating hormone receptor (TSHR) signaling pathway (AID 1224843; calls by dose curve; also: nearly all actives have a fitted effect of over 45% in size)
Summary of the method: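 Steps: seed 800 TSHR-HEK293 cells per well; add test compound and hold 30 min at ambient temperature; dispense cAMP-d2 then anti-cAMP cryptate; incubate 1 h at ambient; measure fluorescence intensity.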

[6] = qHTS assay to identify small molecule agonists of the hypoxia (HIF-1) signaling pathway - cell viability counter screen (AID 1224844; calls by dose curve; also: nearly all actives have a fitted effect of over 50% in size; also: potency is read from the fitted curve at half-maximal effect)
Summary of the method: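 HRE-bla ME-180 cells, 2,000/well in 0.5% dialyzed FBS medium, treated 17 h at 37C with compounds. Viability read in the same wells as the bla reporter, by CellTiter-Glo luminescence after 30 min at room temperature.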

[7] = qHTS assay to identify small molecule agonists of H2AX (AID 1224845; active = well fitted activation curve with a large enough effect in the signal ratio in the repeat runs, not every such curve was filed as active; the % refers to the signal ratio)
Summary of the method: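 Wild-type CHO-K1 cells, plated overnight, exposed 3hr at 37C to 15 concentrations (0.76% DMSO final). Lysed, then HTRF anti-pH2AX (S139) cryptate and anti-H2AX-d2 antibodies, 24 hr room temperature; 665/620 nm emission read.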

[8] = qHTS assay to identify small molecule agonists of H2AX - cell viability counter screen (AID 1224847; calls by dose curve; also: top concentration of the series differs between compounds; nearly all actives have a fitted effect of over 30% in size)
Summary of the method: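 Viability of CHO-K1 (wild type) cells after 3 hr compound exposure was measured by CellTiter-Glo luminescence.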

[9] = qHTS RealTime-Glo MT Cell Viability Assay in HepG2 cells - 24 hour (AID 1224867); also: nearly all actives have a fitted effect of over 50% in size; also: potency is read from the fitted curve at half-maximal effect
Summary of the method: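 HepG2 cells (600/well) were dispensed with RealTime-Glo reagents, incubated 5 h at 37 °C, then treated with compounds in DMSO for up to 40 h. Nonlytic NanoLuc luminescence reflecting viable cells was read at each stated time point.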

[10] = qHTS RealTime-Glo MT Cell Viability Assay in HEK293 cells - 32 hour (AID 1224868); also: nearly all actives have a fitted effect of over 50% in size; also: potency is read from the fitted curve at half-maximal effect
Summary of the method: (§1)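 HEK293 cells seeded with NanoLuc/prosubstrate reagent, rested 5 h at 37 C, then dosed and kept at 37 C up to 40 h. Nonlytic real-time luminescence from viable cells read at 0, 8, 16, 24, 32 and 40 h.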

[11] = A CellTox Green Cytotoxicity Assay to monitor cytotoxicity in HEK293 cells - 0 hour (AID 1224869); also: nearly all actives have a fitted effect of over 50% in size
Summary of the method: (§2)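 HEK293 cells, 600/well, were preincubated 5 hours and then exposed to compounds at 37 C for up to 40 hours. A cell-impermeant cyanine dye staining dead-cell DNA was read by fluorescence at 0, 8, 16, 24, 32 and 40 h time points.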

[12] = qHTS RealTime-Glo MT Cell Viability Assay in HepG2 cells - 40 hour (AID 1224870); also: nearly all actives have a fitted effect of over 50% in size; also: potency is read from the fitted curve at half-maximal effect
Summary of the method: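 HepG2 cells (600/well) mixed with RealTime-Glo MT reagent, settled 5 h at 37 C/5% CO2 before compound addition. Nonlytic NanoLuc luminescence from viable-cell prosubstrate reduction read repeatedly during 40 h treatment at 37 C.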

[13] = A CellTox Green Cytotoxicity Assay to monitor cytotoxicity in HEK293 cells - 40 hour (AID 1224871); also: nearly all actives have a fitted effect of over 45% in size; also: potency is read from the fitted curve at half-maximal effect
Summary of the method: as §2

[14] = qHTS RealTime-Glo MT Cell Viability Assay in HEK293 cells - 16 hour (AID 1224872); also: nearly all actives have a fitted effect of over 50% in size; also: potency is read from the fitted curve at half-maximal effect
Summary of the method: as §1

[15] = qHTS assay to identify small molecule antagonists of the estrogen related receptor signaling pathway with the pleiotropic PPARgamma coactivator (PGC) from Tox21 10K library (AID 1224841; call rule not given here; also: potency is read from the fitted curve at half-maximal effect)
Summary of the method: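 PGC/ERR cell line, 2,000 cells/well, pre-incubated 6 hours at 37 C, then exposed to compounds for 18 hours at 37 C; luciferase read with One-Glo luminescence after 30 min at room temperature.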

[16] = qHTS assay to identify small molecule agonists of the hypoxia (HIF-1) signaling pathway (AID 1224846; active = well fitted activation curve with a large enough effect in the signal ratio in the repeat runs, not every such curve was filed as active; the % refers to the signal ratio)
Summary of the method: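 HRE-bla ME-180 beta-lactamase reporter cells in medium with 0.5% dialyzed FBS, pre-incubated 5 h then exposed to compounds 17 h at 37C, 5% CO2; reporter induction read with CCF4-AM FRET substrate.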

[17] = qHTS assay to identify small molecule agonists of the estrogen related receptor (ERR) signaling pathway from Tox21 library (AID 1224849; calls by dose curve; also: nearly all actives have a fitted effect of over 15% in size); details: ERR reporter cell line, ONE-Glo luciferase, 18 h
Summary of the method: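 ERR reporter cells (NTP line) pre-incubated 6 hours at 37 C, then exposed to compounds for 18 hours at 37 C. ONE-Glo luciferase luminescence was read after 30 minutes at room temperature.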

[18] = target: Nuclear receptor subfamily 1 group I member 3 (Homo sapiens) (UniProt Q14994); test: qHTS assay to identify small molecule antagonists of the constitutive androstane receptor (CAR) signaling pathway (AID 1224838); also: nearly all actives have a fitted effect of over 40% in size; also: potency is read from the fitted curve at half-maximal effect
Summary of the method: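 HepG2 cells stably carrying hCAR and a CYP2B6-2.2kb luciferase reporter, seeded 4 hrs before compound (15 concentrations). Stimulated with 50 nM CITCO for 24 hr at 37 C. ONE-Glo luminescence read after 30 min at room temperature.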

[19] = target: Nuclear receptor subfamily 1 group I member 3 (Homo sapiens) (UniProt Q14994); test: qHTS assay to identify small molecule agonists of the constitutive androstane receptor (CAR) signaling pathway (AID 1224839); also: nearly all actives have a fitted effect of over 15% in size
Summary of the method: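 Stable hCAR/CYP2B6-2.2kb HepG2 line in DMEM with 10% FBS; compounds (15 concentrations) and 0.75 uM PK11195 final, 24 h at 37 C/5% CO2, then ONE-Glo luminescence after 30 min.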

Luciferin 4-monooxygenase (Photinus pyralis), sequence (P08659 whole entry, looked up): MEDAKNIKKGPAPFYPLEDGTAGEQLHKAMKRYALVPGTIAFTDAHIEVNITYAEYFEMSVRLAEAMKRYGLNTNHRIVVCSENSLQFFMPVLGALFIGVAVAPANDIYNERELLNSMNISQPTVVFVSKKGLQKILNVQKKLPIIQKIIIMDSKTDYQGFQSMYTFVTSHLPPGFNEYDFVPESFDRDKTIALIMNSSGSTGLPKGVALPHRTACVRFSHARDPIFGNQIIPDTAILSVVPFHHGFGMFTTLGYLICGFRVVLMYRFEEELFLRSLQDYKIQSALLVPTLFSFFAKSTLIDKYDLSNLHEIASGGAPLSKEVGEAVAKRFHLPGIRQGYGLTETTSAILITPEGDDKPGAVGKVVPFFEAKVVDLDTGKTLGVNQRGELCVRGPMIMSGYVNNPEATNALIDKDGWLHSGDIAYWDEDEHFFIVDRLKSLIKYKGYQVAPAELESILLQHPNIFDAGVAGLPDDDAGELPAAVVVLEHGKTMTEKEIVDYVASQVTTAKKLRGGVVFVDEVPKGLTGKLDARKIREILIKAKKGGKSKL
Thyrotropin receptor (Homo sapiens), sequence (P16473 whole entry, looked up): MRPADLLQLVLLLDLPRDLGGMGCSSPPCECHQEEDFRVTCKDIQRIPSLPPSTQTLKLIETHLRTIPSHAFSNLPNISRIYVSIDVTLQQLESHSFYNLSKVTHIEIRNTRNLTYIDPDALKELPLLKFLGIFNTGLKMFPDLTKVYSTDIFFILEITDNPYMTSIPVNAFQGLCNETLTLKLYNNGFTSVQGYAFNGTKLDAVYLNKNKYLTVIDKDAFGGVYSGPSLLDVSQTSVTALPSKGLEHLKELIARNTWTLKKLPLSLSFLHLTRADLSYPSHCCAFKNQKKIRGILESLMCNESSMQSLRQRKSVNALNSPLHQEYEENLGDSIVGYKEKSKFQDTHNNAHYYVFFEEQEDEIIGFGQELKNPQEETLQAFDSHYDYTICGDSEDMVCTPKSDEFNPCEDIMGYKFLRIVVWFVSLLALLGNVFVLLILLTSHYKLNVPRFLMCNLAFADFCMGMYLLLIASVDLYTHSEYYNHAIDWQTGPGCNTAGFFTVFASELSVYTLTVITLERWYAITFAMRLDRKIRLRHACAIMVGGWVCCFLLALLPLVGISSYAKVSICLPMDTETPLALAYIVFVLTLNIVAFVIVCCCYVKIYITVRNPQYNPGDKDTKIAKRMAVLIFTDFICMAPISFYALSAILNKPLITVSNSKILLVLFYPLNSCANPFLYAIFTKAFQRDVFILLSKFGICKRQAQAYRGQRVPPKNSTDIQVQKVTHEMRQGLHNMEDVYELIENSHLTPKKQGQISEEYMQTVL
Nuclear receptor subfamily 1 group I member 3 (Homo sapiens), sequence (Q14994 whole entry, looked up): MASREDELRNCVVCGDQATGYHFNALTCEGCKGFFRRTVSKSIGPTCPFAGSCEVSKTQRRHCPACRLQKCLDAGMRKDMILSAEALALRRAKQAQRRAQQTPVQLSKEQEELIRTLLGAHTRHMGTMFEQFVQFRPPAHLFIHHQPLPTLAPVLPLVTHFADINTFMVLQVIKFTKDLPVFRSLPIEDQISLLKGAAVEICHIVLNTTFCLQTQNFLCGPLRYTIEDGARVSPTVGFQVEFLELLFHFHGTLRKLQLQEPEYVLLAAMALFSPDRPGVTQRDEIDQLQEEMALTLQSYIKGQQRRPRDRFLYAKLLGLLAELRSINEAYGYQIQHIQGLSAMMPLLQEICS

| SMILES | Potency [1] | Potency [2] | Potency [3] | Potency [4] | outcome [5] | Potency [6] | outcome [7] | outcome [8] | Potency [9] | Potency [10] | outcome [11] | Potency [12] | Potency [13] | Potency [14] | Potency [15] | outcome [16] | activity change, positive = activation ([17]; at 42.5 µM (top of the series)) | activity change, positive = activation ([17]; at 92.4 µM (top of the series)) | Potency [18] | Potency [19] |
| --- | --- | --- | --- | --- | --- | --- | --- | --- | --- | --- | --- | --- | --- | --- | --- | --- | --- | --- | --- | --- |
| Nc1ccc(S(=O)(=O)c2ccc(N)cc2)cc1 | inactive | inactive | inactive | inactive | inactive | inactive | inactive | inactive | inactive | inactive | inactive | inactive | inactive | inactive |  |  |  |  |  |  |
| c1ccc2[nH]ccc2c1 | inactive |  |  | 8.49 µM (active) and inactive | inactive | 17.1 µM (active) and inactive | inactive | inactive | 6.07 µM (active) and inactive | 2.15 µM (active) and inactive | inactive | 3.41 µM (active) and inactive | 4.82 µM (active) and inactive | 2.15 µM (active) and inactive | 2.69 µM (active) and inactive | inactive | 11.1% (inactive) | -76.8% (inactive) and 0.106% (inactive) |  |  |
| Cc1ccc(S(=O)(=O)NC(=O)NN2CCCCCC2)cc1 | inactive | inactive | inactive | inactive | inactive | inactive | inactive | inactive | inactive | inactive | inactive | inactive | inactive | inactive | inactive |  | -3.23% (inactive) | -0.537% (inactive) and -0.346% (inactive) | inactive |  |
| Cc1ccc(O)cc1 | inactive |  |  | inactive | inactive | inactive | inactive | inactive | inactive | inactive | inactive | inactive | inactive | inactive |  |  |  |  |  |  |
| Nc1ccc(C(=O)O)cc1 | inactive | inactive | inactive | inactive | inactive | inactive | inactive | inactive | inactive | inactive | inactive | inactive | inactive | inactive |  | inactive |  |  | inactive | inactive |
| CC(=O)OCC(COC(C)=O)OC(C)=O | inactive | inactive | inactive | inactive | inactive | inactive | inactive | inactive | inactive | inactive | inactive | inactive | inactive | inactive | inactive | inactive | 6.67% (inactive) | -0.709% (inactive) and 8.04% (inactive) |  |  |
| Cn1c(=O)c2[nH]cnc2n(C)c1=O | inactive | inactive | inactive | inactive | inactive | inactive | inactive | inactive | inactive | inactive | inactive | inactive | inactive | inactive |  |  |  |  |  |  |
| CC(O)C(=O)O (stereo unspecified) | inactive | inactive | inactive | inactive | inactive | inactive | inactive | inactive | inactive | inactive | inactive | inactive | inactive | inactive |  | inactive |  |  | inactive | inactive |
| CCCNC(=O)NS(=O)(=O)c1ccc(Cl)cc1 | inactive | inactive | inactive | inactive | inactive | inactive | inactive | inactive | inactive | inactive | inactive | inactive | inactive | inactive |  | inactive |  |  |  |  |
| NC(N)=NC(=O)c1nc(Cl)c(N)nc1N | inactive | inactive | inactive | inactive | inactive | inactive | inactive | inactive | inactive | inactive | inactive | inactive | inactive | inactive |  |  |  |  | 61.5 µM (active) and 50.4 µM (active) and inactive | inactive |
| Cc1cn([C@H]2C[C@H](N=[N+]=[N-])[C@@H](CO)O2)c(=O)[nH]c1=O | inactive | inactive | inactive | inactive |  | inactive | inactive | inactive | inactive | inactive | inactive | inactive | inactive | inactive | inactive |  | 1.9% (inactive) | 1.55% (inactive) and -3.89% (inactive) |  |  |
| Cc1cc(=O)n(-c2ccccc2)n1C | inactive | inactive | inactive | inactive |  | inactive | inactive | inactive | inactive | inactive | inactive | inactive | 44.8 µM (active) and inactive | inactive | inactive |  | 4.6% (inactive) | 1.91% (inactive) and 2.64% (inactive) | inactive | inactive |
| O=C(O)/C=C\C(=O)O | inactive | inactive | inactive |  | inactive | inactive | inactive | inactive | inactive | inactive | inactive | inactive | inactive | inactive |  | inactive |  |  | inactive |  |
